Measured values published in the supplement of paper PMC10849652.
Of roughly 7,900 targets only a part is listed; those with a hit were picked by preference. About 0.6% of all pairs of compound and target were hits. Values without a mark were called inactive.

Columns and labels:
Assay in all cases: log2 fold change, soluble protein after heating vs DMSO (PISA); higher = thermal stabilisation; K562 cells, 10 uM, 30 min; active = over 0.2 and 3.5 SD of the protein, either way, in both replicates (recomputed)
IRAK-1-4 Inhibitor I = compound: C1COCCN1CCN2C3=CC=CC=C3N=C2NC(=O)C4=CC(=CC=C4)[N+](=O)[O-] [IRAK-1-4 Inhibitor I]
Method in brief: (§1)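 K562 cells (2×10^6 cells/mL) were treated with 10 μM compound for 30 min, and aliquots were heated for 3 min over 48°C-58°C. Pooled aliquots were extracted in PBS with 0.5% NP-40 at 4°C, and the supernatant after 21,000xg for 90 min was measured by TMTpro 16plex LC-MS/MS with channel sums equalised. Reported thermal stability, relative to control samples and from duplicates, is a log2 fold change.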

ibrutinib = compound: C=CC(=O)N1CCC[C@@H](n2nc(-c3ccc(Oc4ccccc4)cc3)c3c(N)ncnc32)C1 [ibrutinib]
Method in brief: as §1

[1] = compound: CC(=O)c1cnc2ccc(-c3cc(Cl)c(O)c(Cl)c3)nc2c1N[C@H]1CC[C@H](CN(C)C)CC1
Method in brief: as §1

ralimetinib = compound: CC(C)(C)Cn1c(N)nc2ccc(-c3[nH]c(C(C)(C)C)nc3-c3ccc(F)cc3)nc21 [ralimetinib]
Method in brief: as §1

[2] = compound: CC(C)(O)CC(=O)NCCn1ccc2ncnc(Nc3ccc(Oc4cccc(C(F)(F)F)c4)c(Cl)c3)c21
Method in brief: as §1

[3] = compound: CC(C)C1=C2N=C(C=C(N2N=C1)NCC3=CC=CC=C3)NCCCCCCN
Method in brief: as §1

[4] = compound: CC(C)C[C@@H](C=O)NC(=O)[C@H](CC(C)C)NC(=O)[C@H](CC(C)C)NC(=O)OCc1ccccc1
Method in brief: as §1

pinometostat = compound: CC(C)N(C[C@H]1O[C@@H](n2cnc3c(N)ncnc32)[C@H](O)[C@@H]1O)[C@H]1C[C@@H](CCc2nc3cc(C(C)(C)C)ccc3[nH]2)C1 [pinometostat]
Method in brief: as §1

[5] = compound: CC1=C(C(CC(=O)N1)C2=CC=C(C=C2)C(F)(F)F)C(=O)NC3=C(C=C4C(=C3)C=NN4)F
Method in brief: as §1

[6] = compound: CC1=C(C2=C(C=C1)C(=O)C3=CC=CC=C3N2CCCN)C
Method in brief: as §1

Chain of UniProt Q9UPY8 (Q9UPY8 whole entry, looked up): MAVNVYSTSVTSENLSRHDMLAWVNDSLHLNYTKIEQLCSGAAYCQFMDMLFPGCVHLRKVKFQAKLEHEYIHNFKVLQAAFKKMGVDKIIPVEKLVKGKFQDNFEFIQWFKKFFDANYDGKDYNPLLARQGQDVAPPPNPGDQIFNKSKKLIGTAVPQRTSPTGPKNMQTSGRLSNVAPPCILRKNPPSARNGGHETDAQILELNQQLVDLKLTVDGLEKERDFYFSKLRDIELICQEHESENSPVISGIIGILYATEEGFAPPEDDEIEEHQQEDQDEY
Chain of UniProt P18065 (P18065 whole entry, looked up): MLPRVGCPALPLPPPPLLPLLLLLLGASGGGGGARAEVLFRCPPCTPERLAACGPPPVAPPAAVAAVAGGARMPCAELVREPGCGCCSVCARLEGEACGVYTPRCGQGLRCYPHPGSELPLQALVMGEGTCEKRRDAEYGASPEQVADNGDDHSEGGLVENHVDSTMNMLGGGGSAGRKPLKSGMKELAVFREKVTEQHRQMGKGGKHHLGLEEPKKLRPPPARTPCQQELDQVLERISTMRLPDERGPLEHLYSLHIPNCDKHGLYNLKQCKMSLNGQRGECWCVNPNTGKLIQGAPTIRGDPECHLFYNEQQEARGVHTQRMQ
Chain of UniProt Q96PV6 (Q96PV6 whole entry, looked up): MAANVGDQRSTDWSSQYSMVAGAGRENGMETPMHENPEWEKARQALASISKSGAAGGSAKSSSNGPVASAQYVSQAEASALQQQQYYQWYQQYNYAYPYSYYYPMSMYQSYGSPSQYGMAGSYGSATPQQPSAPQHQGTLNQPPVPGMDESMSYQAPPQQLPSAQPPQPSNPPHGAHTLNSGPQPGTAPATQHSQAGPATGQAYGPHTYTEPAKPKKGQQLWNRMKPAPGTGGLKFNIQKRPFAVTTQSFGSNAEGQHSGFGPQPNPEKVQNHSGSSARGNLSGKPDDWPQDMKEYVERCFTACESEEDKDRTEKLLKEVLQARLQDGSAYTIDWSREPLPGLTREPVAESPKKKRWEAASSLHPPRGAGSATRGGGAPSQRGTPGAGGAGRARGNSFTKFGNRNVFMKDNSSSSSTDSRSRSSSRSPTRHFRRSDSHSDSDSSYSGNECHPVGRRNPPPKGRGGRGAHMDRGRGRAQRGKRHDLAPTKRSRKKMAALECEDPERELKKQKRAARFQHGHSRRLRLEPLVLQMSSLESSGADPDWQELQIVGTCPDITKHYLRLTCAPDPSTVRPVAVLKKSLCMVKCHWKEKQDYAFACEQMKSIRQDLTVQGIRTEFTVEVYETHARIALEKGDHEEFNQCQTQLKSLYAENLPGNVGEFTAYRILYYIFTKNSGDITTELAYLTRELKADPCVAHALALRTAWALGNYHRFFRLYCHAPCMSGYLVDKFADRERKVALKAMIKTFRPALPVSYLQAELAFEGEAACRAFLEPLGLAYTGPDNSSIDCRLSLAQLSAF
Chain of UniProt Q96A72 (Q96A72 whole entry, looked up): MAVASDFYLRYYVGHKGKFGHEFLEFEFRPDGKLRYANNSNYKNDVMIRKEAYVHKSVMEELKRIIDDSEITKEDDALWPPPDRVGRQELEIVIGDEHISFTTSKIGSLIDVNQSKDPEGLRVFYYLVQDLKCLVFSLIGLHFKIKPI
Chain of UniProt Q14974 (Q14974 whole entry, looked up): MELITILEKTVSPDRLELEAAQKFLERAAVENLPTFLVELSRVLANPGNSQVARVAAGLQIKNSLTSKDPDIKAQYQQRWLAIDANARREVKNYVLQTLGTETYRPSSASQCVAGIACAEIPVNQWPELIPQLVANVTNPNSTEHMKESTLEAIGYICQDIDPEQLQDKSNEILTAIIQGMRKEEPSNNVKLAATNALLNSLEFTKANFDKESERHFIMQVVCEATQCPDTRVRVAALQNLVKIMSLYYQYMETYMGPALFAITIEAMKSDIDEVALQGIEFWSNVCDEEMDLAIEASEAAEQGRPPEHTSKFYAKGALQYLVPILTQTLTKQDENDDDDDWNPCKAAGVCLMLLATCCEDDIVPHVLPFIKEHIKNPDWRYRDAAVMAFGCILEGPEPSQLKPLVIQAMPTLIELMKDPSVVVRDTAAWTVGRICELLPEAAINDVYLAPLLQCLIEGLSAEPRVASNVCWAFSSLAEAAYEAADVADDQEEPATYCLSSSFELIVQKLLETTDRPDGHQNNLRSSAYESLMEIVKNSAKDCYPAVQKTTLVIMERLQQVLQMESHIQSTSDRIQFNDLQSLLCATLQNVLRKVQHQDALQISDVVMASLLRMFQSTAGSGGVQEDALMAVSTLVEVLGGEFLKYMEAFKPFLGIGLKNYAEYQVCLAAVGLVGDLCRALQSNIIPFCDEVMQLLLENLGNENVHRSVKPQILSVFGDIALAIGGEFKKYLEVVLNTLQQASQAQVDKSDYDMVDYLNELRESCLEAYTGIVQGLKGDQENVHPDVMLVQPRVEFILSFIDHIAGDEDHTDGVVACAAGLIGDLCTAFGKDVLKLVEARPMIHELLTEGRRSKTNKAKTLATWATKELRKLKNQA
Chain of UniProt Q12905 (Q12905 whole entry, looked up): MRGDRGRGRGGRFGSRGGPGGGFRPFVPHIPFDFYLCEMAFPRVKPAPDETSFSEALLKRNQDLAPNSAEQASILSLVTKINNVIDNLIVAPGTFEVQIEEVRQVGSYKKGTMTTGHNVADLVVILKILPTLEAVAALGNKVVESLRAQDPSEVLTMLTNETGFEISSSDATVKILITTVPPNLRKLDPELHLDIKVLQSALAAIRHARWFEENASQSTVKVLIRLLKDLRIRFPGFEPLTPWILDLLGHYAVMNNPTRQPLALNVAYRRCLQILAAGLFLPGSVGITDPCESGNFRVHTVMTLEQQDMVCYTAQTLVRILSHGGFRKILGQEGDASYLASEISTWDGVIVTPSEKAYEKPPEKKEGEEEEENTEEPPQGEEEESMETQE
Chain of UniProt Q08431 (Q08431 whole entry, looked up): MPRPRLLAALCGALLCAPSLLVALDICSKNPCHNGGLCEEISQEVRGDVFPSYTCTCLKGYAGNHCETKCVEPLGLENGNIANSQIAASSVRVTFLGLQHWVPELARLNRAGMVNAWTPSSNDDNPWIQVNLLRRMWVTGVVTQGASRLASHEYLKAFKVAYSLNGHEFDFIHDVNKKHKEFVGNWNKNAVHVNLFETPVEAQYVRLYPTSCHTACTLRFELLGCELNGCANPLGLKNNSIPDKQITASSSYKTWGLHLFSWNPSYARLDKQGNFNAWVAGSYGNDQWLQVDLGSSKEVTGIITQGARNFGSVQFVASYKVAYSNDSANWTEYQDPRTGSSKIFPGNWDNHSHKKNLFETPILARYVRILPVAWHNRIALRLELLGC
Chain of UniProt Q9BY66 (Q9BY66 whole entry, looked up): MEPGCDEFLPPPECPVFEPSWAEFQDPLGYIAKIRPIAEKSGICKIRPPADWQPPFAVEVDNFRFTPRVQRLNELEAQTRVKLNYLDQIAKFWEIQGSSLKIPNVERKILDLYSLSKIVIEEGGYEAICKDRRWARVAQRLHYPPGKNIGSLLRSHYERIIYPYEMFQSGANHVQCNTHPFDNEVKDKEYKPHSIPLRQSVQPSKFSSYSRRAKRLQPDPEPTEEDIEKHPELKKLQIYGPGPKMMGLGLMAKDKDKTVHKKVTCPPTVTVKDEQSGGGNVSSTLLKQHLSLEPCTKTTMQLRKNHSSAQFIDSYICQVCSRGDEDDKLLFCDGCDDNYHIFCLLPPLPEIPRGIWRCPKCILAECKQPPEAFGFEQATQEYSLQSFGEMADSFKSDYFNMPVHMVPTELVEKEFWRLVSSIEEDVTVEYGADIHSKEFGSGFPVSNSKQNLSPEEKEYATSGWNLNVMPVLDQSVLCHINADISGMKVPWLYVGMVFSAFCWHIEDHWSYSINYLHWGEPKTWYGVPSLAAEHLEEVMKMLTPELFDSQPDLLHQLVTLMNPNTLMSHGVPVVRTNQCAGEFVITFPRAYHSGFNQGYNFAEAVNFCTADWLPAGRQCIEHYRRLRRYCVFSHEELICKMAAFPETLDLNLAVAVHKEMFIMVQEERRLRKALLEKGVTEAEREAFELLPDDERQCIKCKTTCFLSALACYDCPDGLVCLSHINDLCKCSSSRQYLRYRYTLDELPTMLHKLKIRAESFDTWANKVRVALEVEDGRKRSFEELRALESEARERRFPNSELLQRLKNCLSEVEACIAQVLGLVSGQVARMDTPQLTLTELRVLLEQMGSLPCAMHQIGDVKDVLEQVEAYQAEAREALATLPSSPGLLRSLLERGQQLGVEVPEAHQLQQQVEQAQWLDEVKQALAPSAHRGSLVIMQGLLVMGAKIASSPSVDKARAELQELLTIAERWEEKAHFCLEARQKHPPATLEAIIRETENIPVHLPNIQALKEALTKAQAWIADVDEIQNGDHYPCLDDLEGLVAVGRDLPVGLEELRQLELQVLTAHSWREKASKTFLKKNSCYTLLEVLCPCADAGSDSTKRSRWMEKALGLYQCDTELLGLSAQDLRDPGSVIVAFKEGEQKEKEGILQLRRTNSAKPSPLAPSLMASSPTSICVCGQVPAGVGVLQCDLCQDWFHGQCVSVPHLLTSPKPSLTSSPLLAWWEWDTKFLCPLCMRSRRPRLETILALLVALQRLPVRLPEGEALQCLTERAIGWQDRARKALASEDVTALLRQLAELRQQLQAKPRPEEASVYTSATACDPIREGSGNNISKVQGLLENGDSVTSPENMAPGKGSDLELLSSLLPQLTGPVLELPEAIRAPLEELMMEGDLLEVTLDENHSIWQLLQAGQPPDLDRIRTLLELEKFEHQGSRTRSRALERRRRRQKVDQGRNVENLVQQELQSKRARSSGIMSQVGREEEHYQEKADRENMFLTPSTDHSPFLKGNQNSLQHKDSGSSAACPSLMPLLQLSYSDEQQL
Chain of UniProt P14174 (P14174 whole entry, looked up): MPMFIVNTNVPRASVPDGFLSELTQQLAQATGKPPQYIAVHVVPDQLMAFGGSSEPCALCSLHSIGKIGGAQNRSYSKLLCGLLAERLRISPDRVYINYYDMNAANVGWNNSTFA

Row | Target | log2 fold change (IRAK-1-4 Inhibitor I) | log2 fold change (ibrutinib) | log2 fold change [1] | log2 fold change (ralimetinib) | log2 fold change [2] | log2 fold change [3] | log2 fold change [4] | log2 fold change (pinometostat) | log2 fold change [5] | log2 fold change [6]
1 | MIF (UniProt P14174) | 0.017 | 0.039 | -0.014 | 0.071 | -0.119 | 0.052 | 0.04 | -0.043 | 0.201 | 0.133
2 | MFGE8 (UniProt Q08431) | -0.058 | 0.016 | 0.269 | 0.152 | 0.105 | 0 | 0.191 | 0.12 | -0.008 | -0.038
3 | ILF2 (UniProt Q12905) | -0.095 | 0.027 | 0.155 | 0.131 | 0.082 | 0.318 | -0.024 | 0.064 | -0.014 | 0.204
4 | MAP1LC3B2 (UniProt A6NCE7) | -0.002 | -0.053 | -0.059 | -0.026 | 0.008 | -0.087 | 0.009 | -0.008 | -0.041 | -0.01
5 | LENG8 (UniProt Q96PV6) | -0.122 | 0 | -0.173 | -0.13 | -0.389 | -0.646 (active) | 0.107 | -0.071 | 0.031 | 0.15
6 | MAGOHB (UniProt Q96A72) | -0.031 | 0.004 | 0.25 | -0.094 | 0.015 | 0.061 | 0 | -0.022 | -0.034 | 0.028
7 | MAST4 (UniProt O15021) | -0.025 | -0.138 | -0.089 | -0.479 (active) | -0.091 | -0.085 | 0.002 | -0.057 | -0.027 | 0.268
8 | KIFBP (UniProt Q96EK5) | -0.019 | 0.011 | -0.033 | -0.02 | -0.045 | -0.172 | 0.2 | 0.019 | -0.034 | 0.054
9 | JMJD6 isoform 3 (UniProt Q6NYC1) | -0.02 | -0.011 | -0.049 | -0.065 | 0.019 | -0.041 | 0.004 | -0.016 | 0.013 | 0.102
10 | KPNB1 (UniProt Q14974) | -0.079 | -0.041 | 0.033 | 0.042 | -0.036 | -0.355 (active) | 0.035 | 0.113 | 0.012 | -0.038
11 | MAPRE3 (UniProt Q9UPY8) | 0.027 | -0.044 | -0.003 | -0.142 | -0.049 | -0.079 | -0.033 | 0.019 | 0.01 | -0.029
12 | LMNB2 (UniProt Q03252) | -0.026 | -0.017 | -0.214 (active) | -0.018 | 0.052 | -0.093 | 0.03 | 0.011 | -0.013 | -0.022
13 | MDC1 (UniProt Q14676) | -0.012 | -0.013 | -0.013 | 0.062 | 0.122 | -0.321 | 0.176 | 0.133 | 0.001 | 0.11
14 | KDM5D isoform 3 (UniProt Q9BY66) | -0.042 | -0.222 | -0.05 | -0.083 | -0.155 | 0.036 | 0.114 | -0.047 | 0.043 | -0.103
15 | IGFBP2 (UniProt P18065) | 0.196 | 0.09 | 0.166 | -0.115 | -0.063 | -0.137 | 0.008 | -0.192 | 0.254 | -0.159
